Data taken from paper PMC5913336, “True equilibrium measurement of transcription factor-DNA binding affinities using automated polarization microscopy”.
pKd: −log10 of the molar value.

molecular target: T1, Hb (Drosophila melanogaster, UniProt P05084 225-364); experiment: FP; 33 mM phosphate pH 7.0, 90 mM NaCl, 0.01% Tween 20, 0.1 mM DTT, 0.5% agarose; room temperature; settings: tags: N-GST (pGEX-6P-1, kept); dsDNA, one strand shown
T1 sequence: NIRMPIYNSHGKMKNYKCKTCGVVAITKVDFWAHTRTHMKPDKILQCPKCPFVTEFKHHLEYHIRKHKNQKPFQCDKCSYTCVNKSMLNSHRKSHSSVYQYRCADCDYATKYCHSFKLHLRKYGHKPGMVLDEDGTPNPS

Row | Sequence | binding signal
1 | AATTTTTTAGGC | 1.04 Kd / Kd of best base at the position
2 | AGGTTTTTAGGC | 1.26 Kd / Kd of best base at the position
3 | AGTTTTTTAGTC | 1.14 Kd / Kd of best base at the position
4 | AGATTTTTAGGC | 3.22 Kd / Kd of best base at the position
5 | AGTTTTGTAGGC | 9.72 Kd / Kd of best base at the position

molecular target: T2, Hkb (Drosophila melanogaster, UniProt Q9VN10 181-296); experiment: as above; settings: tags: N-GST (pGEX-6P-1, kept); dsDNA, one strand shown
T2 sequence: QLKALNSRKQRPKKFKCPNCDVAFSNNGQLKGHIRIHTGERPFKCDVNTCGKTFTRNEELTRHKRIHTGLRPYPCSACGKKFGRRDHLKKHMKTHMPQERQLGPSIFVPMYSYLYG

Row | Sequence | binding signal | pKd
6 | AAGGGGCGCGAT | 170 Kd / Kd of best base at the position | 
7 | AAGGAGCGTGAT | 52 Kd / Kd of best base at the position | 
8 | GAGGGGCGTGAT | 3 Kd / Kd of best base at the position | 
9 | AAGGGGCGTGTT | 150 Kd / Kd of best base at the position | 
10 | AAGGGGCGTGAT |  | ~8.64
11 | CAGGGGCGTGAT | 6.48 Kd / Kd of best base at the position | 
12 | AAGGGGCGTGAC | 1.18 Kd / Kd of best base at the position | 
13 | AAGGGGCATGAT | 318 Kd / Kd of best base at the position | 
14 | AAGCGGCGTGAT | 121 Kd / Kd of best base at the position | 
15 | AAGGGGGGTGAT | 55.1 Kd / Kd of best base at the position | 
16 | AAGGGACGTGAT | 86.7 Kd / Kd of best base at the position | 
17 | AAGGGTCGTGAT | 116 Kd / Kd of best base at the position | 
18 | AAGGGGTGTGAT | 277 Kd / Kd of best base at the position | 
19 | TAGGGGCGTGAT | 2.68 Kd / Kd of best base at the position | 
20 | ATGGGGCGTGAT | 2.01 Kd / Kd of best base at the position | 
21 | AAGTGGCGTGAT | 155 Kd / Kd of best base at the position | 
22 | AGGGGGCGTGAT | 5.34 Kd / Kd of best base at the position | 
23 | AAGGTGCGTGAT | 62.2 Kd / Kd of best base at the position | 

Row | Sequence | binding signal | pKd
24 | AAGGGGCCTGAT | 164 Kd / Kd of best base at the position | 
25 | AAGGGGCGTGAA | 2.74 Kd / Kd of best base at the position | 
26 | AAGGGCCGTGAT | 107 Kd / Kd of best base at the position | 
27 | AAGGGGCGGGAT | 85.9 Kd / Kd of best base at the position | 
28 | AACGGGCGTGAT | 16.2 Kd / Kd of best base at the position | 
29 | AAGGGGCGTTAT | 124 Kd / Kd of best base at the position | 
30 | AAAGGGCGTGAT | 3.42 Kd / Kd of best base at the position | 
31 | AAGGGGCGTGAG | 1.09 Kd / Kd of best base at the position | 
32 | AATGGGCGTGAT | 1.81 Kd / Kd of best base at the position | 
33 | ACGGGGCGTGAT | 2.33 Kd / Kd of best base at the position | 
34 | AAGGGGAGTGAT | 103 Kd / Kd of best base at the position | 
35 | AAGGGGCGTGGT | 127 Kd / Kd of best base at the position | 
36 | AAGGGGCGAGAT | 75.8 Kd / Kd of best base at the position | 
37 | AAGGGGCGTGCT | 119 Kd / Kd of best base at the position | 
38 | AAGGGGCTTGAT | 235 Kd / Kd of best base at the position | 
39 | AAGGGGCGTCAT | 134 Kd / Kd of best base at the position | 
40 | AAGAGGCGTGAT | 8.29 Kd / Kd of best base at the position | 
